The text below walks through data of PubChem BioAssay (NCATS).

Holding throughout (assay): qHTS profiling for inhibitors of Plasmodium falciparum proliferation (AID 504749); also: nearly all actives have a fitted effect of over 60% in size
Conditions in all cases: P. falciparum in erythrocytes, SYBR Green DNA, 72 h; series mostly up to 28.7 µM
On the technique in general: In qHTS, concentration-response curves come from the screen itself.

One experiment concerns 3D7. The procedure, abridged: (§1)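 Each compound contacts P. falciparum-infected red blood cells for 72 h at 37 C; lysis buffer (Tris, EDTA, saponin, Triton X, SYBR Green I) is added and fluorescence measured next morning; values normalized to controls.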
The next experiment relates to 7G8. The procedure, abridged: as §1
The subject of the next experiment is AA1029. The procedure, abridged: as §1
The next experiment has as its system AS120. Put shortly:
as §1

Another experiment deals with ATS189. Put shortly: as §1
A further experiment concerns ATS95. Put shortly: as §1
In the next experiment the test system is C2A. The procedure, abridged: as §1
Another experiment deals with CP185. Put shortly:
as §1

The next experiment relates to CP191. The procedure, abridged: as §1
A further experiment relates to CP192. Put shortly: as §1

Records with an inconclusive call do not appear. Activity calls are given as the source filed them. Calls follow the shape of the dose curve; as a rule, active = well fitted inhibition curve with a large enough effect; inconclusive = small, poorly fitted or top-dose-only effect; inactive = flat fitted curve, though single readings scatter.
Potency is read from the fitted curve at half-maximal effect.

On to `NC(=O)c1ncn([C@@H]2O[C@H](CO)[C@@H](O)[C@H]2O)c1O`, for which the Potency entry in the experiment on 3D7, in the experiment on 7G8, with AA1029, in the experiment on AS120, in the experiment on ATS189 and with ATS95 was “inactive” in each case. Moreover, the Potency entry in the experiment with C2A, with CP185, in the experiment on CP191 and in the experiment with CP192 was “inactive” each time.

For the compound `CCCCCN(CCCCC)C(=O)C(CCC(=O)O)NC(=O)c1ccc(Cl)c(Cl)c1` (stereo not drawn), the Potency entry in the experiment with 3D7, in the experiment with 7G8, with AA1029, in the experiment on AS120, in the experiment with ATS189 and in the experiment with ATS95 was “inactive” throughout. Also, the Potency result with C2A, in the experiment on CP185, in the experiment on CP191 and with CP192 was “inactive” each time.

As for `CCN(CC)CCCN(c1ccccc1)C1Cc2ccccc2C1`, the Potency with 3D7 is 10 µM (active); in the experiment with 7G8, 1.78 µM (active); with AA1029, 4.47 µM (active); with AS120, 4.47 µM (active); in the experiment with ATS189 it was 12.6 µM (active); in the experiment with ATS95, 5.01 µM (active). Besides, the Potency with C2A is 11.2 µM (active); with CP185 it was 6.31 µM (active); in the experiment on CP191, 5.01 µM (active); in the experiment on CP192, 10.7 µM (active).

For `O=C(O)CP(=O)(O)O`, the Potency result in the experiment on 3D7, with 7G8, in the experiment on AA1029, in the experiment with AS120, with ATS189 and in the experiment on ATS95 was “inactive” each time. Besides, the Potency entry in the experiment with C2A, with CP185, with CP191 and in the experiment with CP192 was “inactive” each time.

For `CNCCC(Oc1ccccc1OC)c1ccccc1` (stereo not drawn), the Potency entry in the experiment with 3D7, with C2A, in the experiment with CP191 and in the experiment on CP192 was “inactive” throughout. Besides, the Potency with 7G8 is 4.47 µM (active); with AA1029 it was 10 µM (active).

As to `CN(C(=O)CCCOc1ccc2[nH]c(=O)ccc2c1)C1CCCCC1`, the Potency entry in the experiment with 3D7, in the experiment on AA1029, in the experiment on AS120, in the experiment on ATS189, with ATS95 and in the experiment with CP185 was “inactive” throughout. Also, the Potency result with CP191 and in the experiment with CP192 was “inactive” each time. The Potency with 7G8 was 11.2 µM (active).

Regarding `COc1ccc([C@@H]2Sc3ccccc3N(CCN(C)C)C(=O)[C@@H]2OC(C)=O)cc1`, the Potency result with 3D7, in the experiment with AA1029, in the experiment with AS120, in the experiment with ATS189, in the experiment on ATS95 and in the experiment with C2A was “inactive” in each case. In addition, the Potency result with CP185, in the experiment with CP191 and in the experiment on CP192 was “inactive” in each case.

Take `CCOC(=O)C1=C(C)NC(C)=C(C(=O)OC)C1c1cccc(Cl)c1Cl` (stereo not drawn): the Potency result in the experiment with 3D7, in the experiment with AA1029, in the experiment with AS120, with ATS189, in the experiment on ATS95 and in the experiment with C2A was “inactive” each time. Moreover, the Potency result in the experiment with CP185, with CP191 and in the experiment with CP192 was “inactive” in each case.

Take `CCCN1C[C@H](CSC)C[C@@H]2c3cccc4[nH]cc(c34)C[C@H]21`: the Potency result with 3D7, in the experiment with CP185 and in the experiment on CP192 was “inactive” each time. The Potency in the experiment with 7G8 is 11.2 µM (active); in the experiment on AS120, 12.6 µM (active); in the experiment with ATS95, 7.94 µM (active).

On to `COc1ccc(CCN(C)CCCC(C#N)(c2cc(OC)c(OC)c(OC)c2)C(C)C)cc1OC` (stereo not drawn), for which the Potency in the experiment on 7G8 is 10 µM (active).

With `OC(CCN1CCCCC1)(c1ccccc1)C1CCCCC1` (stereo not drawn), the Potency entry in the experiment with 3D7, in the experiment with ATS189, in the experiment on C2A, in the experiment on CP185, with CP191 and with CP192 was “inactive” throughout. In addition, the Potency with 7G8 was 8.91 µM (active).

As for `Fc1ccc(C(c2ccc(F)cc2)N2CCN(C/C=C/c3ccccc3)CC2)cc1`, the Potency in the experiment on 7G8 was 4.47 µM (active); with AS120, 10 µM (active).

Take `NC(=Nc1ccccc1)Nc1ccccc1`: the Potency entry in the experiment with 3D7, with AA1029, in the experiment on AS120, in the experiment on ATS189, in the experiment on ATS95 and with C2A was “inactive” throughout. In addition, the Potency entry with CP185, in the experiment with CP191 and with CP192 was “inactive” each time.

Take `CCC(=O)c1ccc2c(c1)N(CCCN(C)C)c1ccccc1S2`: the Potency result in the experiment with 3D7, in the experiment on CP185 and in the experiment on CP192 was “inactive” in each case.

As to `CCN(CC)CC(=O)Nc1c(C)cccc1C`, the Potency entry with 3D7, with AA1029, with AS120, in the experiment on ATS189, in the experiment with ATS95 and with C2A was “inactive” throughout. Further, the Potency entry with CP185, in the experiment on CP191 and in the experiment on CP192 was “inactive” throughout.

Consider `O=C1CC2(CCCC2)CC(=O)N1CCCCN1CCN(c2ncccn2)CC1`, for which the Potency result in the experiment on 3D7, in the experiment on AA1029, in the experiment on AS120, in the experiment with ATS189, in the experiment on ATS95 and in the experiment with C2A was “inactive” each time. The Potency result with CP185, with CP191 and in the experiment with CP192 was “inactive” in each case.

Consider `CCOC(=O)C1=C(C)NC(C)=C(C(=O)OC)C1c1cccc([N+](=O)[O-])c1` (stereo not drawn), for which the Potency is 10 µM (active) in the experiment on 7G8, 11.2 µM (active) with AA1029 and 11.2 µM (active) in the experiment with AS120. Besides, the Potency entry in the experiment with C2A is “inactive”.

For `c1cc(CN2CCCCC2)cc(OCCCNc2nc3ccccc3s2)c1`, the Potency was 6.31 µM (active) with 7G8, 5.01 µM (active) with AS120 and 7.94 µM (active) in the experiment on ATS95.

On to `CCCCNc1c(C(=O)OCC)c(C)nc2c1cnn2CC`, for which the Potency entry with 3D7, in the experiment with AA1029, in the experiment on ATS189, in the experiment on ATS95, in the experiment with C2A and in the experiment with CP185 was “inactive” in each case. The Potency result with CP191 and in the experiment on CP192 was “inactive” throughout.

Take `CCn1cc(C(=O)O)c(=O)c2cc3c(cc21)OCO3`: the Potency entry in the experiment on 3D7, in the experiment with AA1029, in the experiment on AS120, in the experiment with ATS189, with ATS95 and in the experiment on C2A was “inactive” throughout. For the same compound, the Potency result with CP185, in the experiment on CP191 and in the experiment on CP192 was “inactive” throughout.
